Source: PubChem BioAssay (NCATS)
Records with an inconclusive call do not appear. Calls of active or inactive are those of the source. Calls come from the whole dose curve; as a rule, active = well fitted inhibition curve with a large enough effect; inconclusive = small, poorly fitted or top-dose-only effect; inactive = flat fitted curve, though single readings scatter. Where a SMILES comes first, the peptide text is derived from it. [ ]: non-standard residue; d: D form. pGlu = O=C1CC[C@@H](C(=O)O)N1
% is set by controls: 0 for no effect and ±100 for the full control effect; potency is the fitted concentration of half-maximal effect.

Each compound was assayed against Voltage-gated inwardly rectifying potassium channel KCNH2 (Homo sapiens) (UniProt Q12809) (assay: qHTS Assay for Small Molecule Inhibitors of the Human hERG Channel Activity (AID 588834;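 note: lower thallium flux fluorescence means stronger hERG block; nearly all actives have a fitted effect of over 50% in size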; for activity change, negative = inhibition: top concentration of the series differs between compounds)). Conditions: U2OS BacMam hERG, FluxOR thallium flux fluorescence; series mostly up to 46.1 µM; activity change, negative = inhibition: at the top concentration.
Chain of Voltage-gated inwardly rectifying potassium channel KCNH2 (Homo sapiens) (Q12809 whole entry, looked up): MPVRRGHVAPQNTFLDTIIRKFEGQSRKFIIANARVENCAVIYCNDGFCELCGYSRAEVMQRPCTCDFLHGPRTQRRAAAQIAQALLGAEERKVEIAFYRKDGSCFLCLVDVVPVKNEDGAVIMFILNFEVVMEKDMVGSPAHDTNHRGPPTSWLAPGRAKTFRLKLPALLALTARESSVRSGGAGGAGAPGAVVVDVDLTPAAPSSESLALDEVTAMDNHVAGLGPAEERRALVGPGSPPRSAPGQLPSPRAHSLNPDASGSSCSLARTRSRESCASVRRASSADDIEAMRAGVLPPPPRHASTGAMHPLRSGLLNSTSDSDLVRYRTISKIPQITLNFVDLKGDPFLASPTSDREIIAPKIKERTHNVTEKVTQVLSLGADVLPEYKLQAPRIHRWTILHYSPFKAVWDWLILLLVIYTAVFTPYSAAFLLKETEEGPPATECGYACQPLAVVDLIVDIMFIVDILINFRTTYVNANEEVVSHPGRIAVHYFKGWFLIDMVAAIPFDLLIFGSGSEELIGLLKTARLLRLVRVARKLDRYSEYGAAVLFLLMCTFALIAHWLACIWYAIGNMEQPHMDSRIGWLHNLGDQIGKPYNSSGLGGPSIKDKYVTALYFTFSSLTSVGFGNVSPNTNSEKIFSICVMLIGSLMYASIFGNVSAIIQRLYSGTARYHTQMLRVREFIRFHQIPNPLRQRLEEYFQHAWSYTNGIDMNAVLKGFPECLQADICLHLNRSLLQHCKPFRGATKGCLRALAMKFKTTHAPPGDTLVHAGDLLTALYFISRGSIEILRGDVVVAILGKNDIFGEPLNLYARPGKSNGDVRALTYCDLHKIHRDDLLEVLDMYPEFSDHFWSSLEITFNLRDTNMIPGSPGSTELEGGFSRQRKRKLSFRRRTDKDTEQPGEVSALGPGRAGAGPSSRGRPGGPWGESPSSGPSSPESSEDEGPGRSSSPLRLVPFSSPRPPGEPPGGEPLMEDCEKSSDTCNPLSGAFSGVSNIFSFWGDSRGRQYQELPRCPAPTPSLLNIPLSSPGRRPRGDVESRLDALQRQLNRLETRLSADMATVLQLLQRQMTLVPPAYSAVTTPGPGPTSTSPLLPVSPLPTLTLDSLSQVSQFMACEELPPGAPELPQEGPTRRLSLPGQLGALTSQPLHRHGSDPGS
Method in brief: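 U2OS cells BacMam-transduced with hERG, 2000 cells/well, compound ~10 min at 37 °C before stimulation buffer. FluxOR thallium flux fluorescence read kinetically on FDSS; decrease indicates block; AC50 from Hill fits.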
For `CCCCC(=O)O[C@H]1CC[C@H]2[C@@H]3CCc4cc(O)ccc4[C@H]3CC[C@]12C`, the “activity change, negative = inhibition” value was -14.4% (inactive). With `Cc1ccc(S(=O)(=O)NC(=O)N[C@@H](C)Cc2ccccc2)cc1` the “activity change, negative = inhibition” value was 13.4% (inactive). `C=C1c2c(Cl)ccc(O)c2C(O)=C2C(=O)[C@]3(O)C(O)=C(C(N)=O)C(=O)[C@@H](N(C)C)[C@@H]3[C@@H](O)[C@H]12` was tested, and the “activity change, negative = inhibition” value was 10.5% [at 20.6 µM] (inactive). In the case of `CO/N=C(\C(=O)N[C@@H]1C(=O)N2C(C(=O)O)=C(CSc3nc(C)c(CC(=O)O)s3)CS[C@H]12)c1csc(N)n1`, the “activity change, negative = inhibition” value is reported as 0.523% (inactive). `CC[C@H](C)[C@H](NC(=O)[C@H](Cc1ccccc1)NC(=O)[C@H](C)NC(=O)[C@H](CC(=O)O)NC(=O)[C@H](CCCCN)NC(=O)[C@H](CO)NC(=O)[C@@H]1CCCN1C(=O)[C@@H]1CCC(=O)N1)C(=O)NCC(=O)N[C@@H](CC(C)C)C(=O)N[C@@H](CCSC)C(N)=O` ([pGlu]PSKDAFIGLM-NH2) was tested, and the “activity change, negative = inhibition” value was 4.37% (inactive). With `C=N[C@@H](C(=O)N[C@@H]1C(=O)N2[C@@H]1SC(C)(C)[C@@H]2C(=O)O)c1ccccc1` the “activity change, negative = inhibition” value was 10.4% (inactive). In the case of `CCCCC(O)c1ccccc1` (configuration not stated), the “activity change, negative = inhibition” value is reported as -10.1% (inactive). In the case of `CN[C@@H]1[C@@H](O)[C@@H](O[C@@H]2[C@@H](O)[C@H](O[C@H]3O[C@H](CN)[C@@H](O)[C@H](O)[C@H]3O)[C@@H](N)C[C@H]2NC(=O)C(O)CN)OC[C@]1(C)O` (some centres not stated), the “activity change, negative = inhibition” value is reported as 16.3% (inactive). `O=C(OC[C@H]1O[C@@H](OC(=O)c2cc(O)c(O)c(OC(=O)c3cc(O)c(O)c(O)c3)c2)[C@H](OC(=O)c2cc(O)c(O)c(OC(=O)c3cc(O)c(O)c(O)c3)c2)[C@@H](OC(=O)c2cc(O)c(O)c(OC(=O)c3cc(O)c(O)c(O)c3)c2)[C@@H]1OC(=O)c1cc(O)c(O)c(OC(=O)c2cc(O)c(O)c(O)c2)c1)c1cc(O)c(O)c(OC(=O)c2cc(O)c(O)c(O)c2)c1` was tested, and the Potency was 25.1 µM (active). For `C[C@@H]1C[C@H]2[C@@H]3C[C@H](F)C4=CC(=O)C=C[C@]4(C)[C@@]3(Cl)[C@@H](O)C[C@]2(C)[C@H]1C(=O)COC(=O)C(C)(C)C`, the “activity change, negative = inhibition” value was -2.65% (inactive). `CC[C@H]1OC(=O)C[C@@H](O)[C@H](C)[C@@H](O[C@@H]2O[C@H](C)[C@@H](O[C@H]3C[C@@](C)(O)[C@@H](O)[C@H](C)O3)[C@H](N(C)C)[C@H]2O)[C@@H](CC=O)C[C@@H](C)C(=O)/C=C/C(C)=C/[C@@H]1CO[C@@H]1O[C@H](C)[C@@H](O)[C@@H](OC)[C@H]1OC` was tested, and the “activity change, negative = inhibition” value was 11.2% (inactive). In the case of `CC[C@H]1NC(=O)[C@@H](NC(=O)c2ncccc2O)[C@@H](C)OC(=O)[C@H](c2ccccc2)NC(=O)[C@@H]2CC(=O)CCN2C(=O)[C@H](Cc2ccccc2)N(C)C(=O)[C@@H]2CCCN2C1=O`, the “activity change, negative = inhibition” value is reported as 30.7% (inactive).
